D2 antag: HTS Assay for Allosteric Antagonists of the Human D2 Dopamine Receptor: Primary Screen for Antagonists; D(2) dopamine receptor (Homo sapiens), P14416; HEK293 TREx D2 cells, calcium flux, dopamine EC80; inhibition, % at 10 µM; hit rate 2% among 340,000; AID 485344, 2010; in the data active means inhibition above about 30%; inactive means below that, where a call was filed; further: 0% is about no effect
Target sequence (P14416 whole entry, looked up): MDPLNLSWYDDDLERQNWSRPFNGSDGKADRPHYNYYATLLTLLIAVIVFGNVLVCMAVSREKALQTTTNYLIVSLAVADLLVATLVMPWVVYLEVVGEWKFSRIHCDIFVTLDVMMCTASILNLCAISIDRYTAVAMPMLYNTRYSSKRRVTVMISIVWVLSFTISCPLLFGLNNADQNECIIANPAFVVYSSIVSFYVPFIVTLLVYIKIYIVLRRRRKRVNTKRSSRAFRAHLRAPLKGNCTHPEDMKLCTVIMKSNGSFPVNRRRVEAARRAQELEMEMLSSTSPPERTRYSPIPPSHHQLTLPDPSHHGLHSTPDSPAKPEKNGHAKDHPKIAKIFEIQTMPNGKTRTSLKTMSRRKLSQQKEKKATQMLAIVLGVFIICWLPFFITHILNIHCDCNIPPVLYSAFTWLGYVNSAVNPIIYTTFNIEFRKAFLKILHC
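Calcium mobilization kinetics were recorded at 1 s intervals in tetracycline-induced HEK293 T-REx D2 cells, first for 180 s after compound addition and then 180 s after EC80 dopamine.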
D2 ag-1: Beta-Arrestin HTS for Positive Allosteric Modulators of the Human D2 Dopamine Receptor: Agonists; D(2) dopamine receptor (Homo sapiens), P14416; DiscoveRx PathHunter D2 beta-arrestin, luminescence, 90 min; 100% = 57 uM dopamine signal; activation, % (concentration not given with the values); hit rate 0.084% among 360,000; in the data active means activation above about 40%
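Agonist mode: compounds alone added to overnight-plated D2 PathHunter cells for 90 min at 37 C, with 57 uM final dopamine (EC100) defining full response. Beta-arrestin recruitment detected by chemiluminescent reagent, read after 1 h at ambient temperature.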
D2 PAM-1: HTS Assay for Positive Allosteric Modulators of the Human D2 Dopamine Receptor: Primary Screen for Potentiators | potentiation, % at 10 µM | hit rate 0.34% among 340,000 | HEK293 T-REx D2, calcium flux, EC20 dopamine potentiation | D(2) dopamine receptor (Homo sapiens), P14416;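 active means potentiation over 3 SD above the plate norm, cut at about 30% in these data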; further: 0% is about no effect
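Potentiation of an EC20 dopamine calcium response measured kinetically over 180 s, after a preceding 180 s compound-only read flagging agonists. Cells: inducible Hek293 Trex D2 line, 4000/well, cultured overnight at 30 C before dye loading.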
D2 ag-2: HTS Assay for Allosteric Agonists of the Human D2 Dopamine Receptor: Primary Screen for Agonists | hit rate 0.53% among 340,000 | AID 485358, 2010 | D(2) dopamine receptor (Homo sapiens), P14416 | HEK293 T-REx D2 cells, calcium flux agonist mode | activation, % at 2 µM;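 active means activation over 3 SD above normal in the single-dose calcium agonist read, cut at about 30% in these data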; further: 0% is about no effect
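Tetracycline-induced HEK293 T-REx cells with force-coupled D2 receptor, plated overnight at 30 C, loaded with no-wash calcium dye. After a 10 s baseline, compound was pin-added and calcium flux read kinetically for 180 s; calcium rises flagged agonists.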
D2 PAM-2: Beta-Arrestin HTS for Positive Allosteric Modulators of the Human D2 Dopamine Receptor: Potentiators; DiscoveRx D2 beta-arrestin cells, luminescence, 90 min; 100% = 57 uM dopamine signal; AID 624464, 2012; potentiation, % (test concentration not listed); hit rate 0.23% among 360,000; D(2) dopamine receptor (Homo sapiens), P14416; in the data active means potentiation above about 50%
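D2 cells co-treated with compound plus 50 nM dopamine (EC20) for 90 min at 37 deg C to detect potentiation. Beta-arrestin recruitment was read as enzyme-fragment luminescence after 1 h at ambient temperature. Full response was set by 57 uM dopamine.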
Starred values were filed as active, the others as inactive; ? = inconclusive; . = no result given; ! = not active in a repeat. Sampled rows, rich in hits. Any-hit rate of the full collection: about 2.4%.

SMILES	D2 antag	D2 ag-1	D2 PAM-1	D2 ag-2	D2 PAM-2
COc1ccc(NC(=O)CN(C)C(=O)CN2C(=O)c3ccc([N+](=O)[O-])cc3C2=O)cc1	0.3	10.8	-5.5	0.5	65.7*
CCOc1ccc(N(CC(=O)NCc2ccc(C)cc2)S(=O)(=O)c2c(C)noc2C)cc1	.	.	-5.2	-0.2	.
CS(=O)(=O)N1CCCC(C(=O)NCCCN2CCC(Cc3ccccc3)CC2)C1 (stereo unspecified)	46.3*	-1.3	-30.1	0.7	-24.3
O=C1/C(=C/c2cccc3ccccc23)CCCc2ccccc21	10.7	-5.8	59.4*	0.3	-8.1
COc1ccccc1CNC(=O)C1CCN(C2=NS(=O)(=O)C(c3ccc(C)c(C)c3)=C2C)CC1	.	.	4.2	0.4	.
CCn1ccc2cc(S(=O)(=O)N3CCC(C(=O)NCCc4ccccc4Cl)CC3)ccc21	.	.	9.0	0.6	.
COc1ccccc1CN1CCCC(N2CCN(c3ccccc3OC)CC2)C1 (stereo unspecified)	-6.2	-3.0	-14.0	0.8	-2.6
O=C(CCCN1CCC(C(O)c2ccc(F)cc2)CC1)c1ccc(F)cc1 (stereo unspecified)	.	-5.0	.	.	-15.8
O=S(=O)(NCc1nc2cccnc2n1Cc1ccccc1Cl)c1ccc(F)c(Cl)c1	.	.	-1.5	.	.
Cc1ccc(S(=O)(=O)NC(C)C(=O)NC(C)c2cccs2)cc1 (stereo unspecified)	-1.0	-2.6	31.9*	0.4	-3.1
O=C(NNC(=S)NC1CCCCC1)c1sc2ccccc2c1Cl	-18.6	-4.5	-18.9	-0.3	-11.3
Cc1ccc(S(=O)(=O)N(CC(=O)NCc2ccco2)C2CCCCC2)cc1	15.1	-1.2	9.5	0.4	1.7
Nc1c(C(=O)Nc2ccc(OC(F)(F)F)cc2)nnn1Cc1ccccc1	.	.	-0.5	0.1	.
Cc1occc1C(=O)N/N=C/C=C/c1ccccc1[N+](=O)[O-]	37.6*	-3.9	-20.3	-0.6	-5.3
Cc1cc(C)cc(NC(=O)c2cccc(NC3=NC4CS(=O)(=O)CC4S3)c2)c1 (stereo unspecified)	34.1*	-9.7	3.8	-0.2	-7.3
Cc1ccc(S(=O)(=O)N(C)Cc2nc(-c3ccccn3)no2)cc1	23.4	-2.6	-0.4	0.2	-1.2
OCCNCCOc1ccccc1-c1ccccc1	66.4*	2.3	-10.0	3.3	-23.6
C=C(C)c1cccc(C(C)(C)NC(=O)NC2CCN(Cc3ccccc3)CC2)c1	89.2*	-5.8	-30.7	0.3	-25.5
COc1ccc(/C=N/NC(=O)c2nn(-c3ccc(C)c(C)c3)c(=O)c3ccccc23)cc1	44.7*	-4.1	6.5	0.6	4.8
CC(=O)c1ccc(N2CCN(C(=O)c3cn(C)c(=O)c4c3c3ccccc3n4C)CC2)cc1	.	.	-9.2	6.7	.
O=C(Nc1nccs1)C1CCCN(S(=O)(=O)c2cccc3cccnc23)C1 (stereo unspecified)	39.2*	-1.8	3.6	-0.3	0.6
CCOc1ccc(NC(=O)C(CC)n2c(=O)c(-c3ccccc3NC(C)=O)nc3ccccc32)cc1 (stereo unspecified)	.	.	-6.6	-1.3	.
Cc1ccc(CNC(=O)c2cc3c(s2)CS(=O)(=O)C3)cc1	3.9	1.4	2.2	-0.6	-6.9
Cc1ccc(C(=O)c2oc3ccccc3c2NC(=O)Cc2coc3cc(C)ccc23)cc1	.	.	5.2	1.3	.
CCN(CC)c1ccc(NC(=O)c2cnc3c(-c4ccccc4)c(C)nn3c2C)c(C)c1	.	.	13.9	.	.
SMILES	D2 antag	D2 ag-1	D2 PAM-1	D2 ag-2	D2 PAM-2
COc1ccc(-c2ccc(-c3noc(-c4ccccc4)n3)c(OC)n2)cc1	31.3*	-2.3	-6.9	0.7	-12.5
Cc1c(C(=O)NC(C)c2ccccc2)sc2ncnc(N(C)C3CCCCC3)c12 (stereo unspecified)	.	.	4.5	0.4	.
N#Cc1cc2ccc(N3CCOCC3)cc2cc1C#N	13.2	13.3	13.0	-0.5	68.5*
COC(=O)C1=C(C(=O)OC)SC(=C2C(=S)C(C)(C)N(C(=O)CC(C)C)c3ccccc32)S1	30.3*	-0.1	8.8	0.4	-12.4
Cc1cc(-c2cc(C(=O)Nc3ccccc3)on2)nc(NCC2CC2)n1	.	1.8	.	.	-4.0
CS(=O)(=O)c1nc(-c2ccc(Br)cc2)cc(-c2ccccc2)c1C#N	41.0*	-2.5	-2.9	0.8	0.5
COc1cc(/C=N/N(C)C)ccc1OC(=O)c1cccs1	-13.1	3.0	41.8*	-0.7	-9.6
O=C(/C=C/c1cccc(F)c1)NC1CCN(Cc2ccccc2)CC1	56.4*	-2.7	-25.1	-1.4	-18.1
CCOc1cccc(CN2CCCC(N3CCc4ccccc4C3)C2)c1O (stereo unspecified)	-18.9	-5.8	11.9	-0.9	-24.0
CCOC(=O)C1CCN(CC(=O)N2CCc3ccccc32)CC1	.	-1.4	.	.	-17.2
CCOc1ccc(CNC(=O)C2CCN(C3=NS(=O)(=O)C(c4ccc(C)cc4)=C3CC)CC2)cc1	.	.	-0.7	-0.2	.
COc1ccc(/C=N/NC(=O)C[n+]2ccccc2)c(OC)c1OC	35.1*	-2.6	-26.6	0.0	-26.6
Oc1ccc2ccccc2c1C1Nc2cccc3cccc(c23)N1	-13.4	?	14.3	0.4	50.5*
CCN(C(=O)c1nn(C)c2c1CSc1ccccc1-2)c1cccc(C)c1	.	.	-1.2	-1.6	.
O=C(c1cnn2cccnc12)N1CCN(Cc2ccc3c(c2)OCO3)CC1	-5.5	-1.7	-3.7	17.7	-5.0
COc1ccc(-c2cn3nc(N4CCC(C(=O)Nc5cc(Cl)ccc5C)CC4)sc3n2)cc1	.	.	.	0.2	.
COCCCN1CN=C(NS(=O)(=O)c2ccc(NC(C)=O)cc2)NC1	.	.	12.0	-1.7	.
Cc1ccc(S(=O)(=O)N2CCOCC2)cc1C(=O)OC(C)C(=O)c1ccccc1 (stereo unspecified)	36.6*	-3.9	-2.2	-1.1	-2.7
Cc1nc2nc[nH]n2c(=O)c1NC(=O)CC12CC3CC(CC(C3)C1)C2	-3.9	2.8	31.4*!	-0.7	1.5
COc1ccc(NC(=O)CSc2nnc(C3CC3)n2C)cc1	5.1	-0.8	-0.7	2.2	-13.0
CCS(=O)(=O)N1CCc2cc(C(=O)N3CCN(c4ccc(OC)cc4)CC3)ccc21	.	.	-1.6	1.0	.
Cc1ccc(S(=O)(=O)N(Cc2ccccc2)Cc2ccco2)cc1	32.5*	-4.7	-10.0	-0.2	-7.3
COCC(=O)N1CCN(c2cccc(C(F)(F)F)c2)CC1	43.9*	-18.7	-22.5	0.4	-22.0
